# In ChEMBL document CHEMBL4888484, “Replenishing the malaria drug discovery pipeline: Screening and hit evaluation of the MMV Hit Generation Library 1 (HGL1) against asexual blood stage Plasmodium falciparum ,using a nano luciferase reporter read-out” (2022):
# Among all 4,800 compounds or so, about 420 (8.8%) showed an effect of 50% or more. For the sample, strong results were picked, then their nearest neighbours and some compounds at random.
# Test system: Plasmodium falciparum
# Experiment: Confirmatory screen in NF54 nanoGlo assay, in single point, at 2uM, 72h
# Format: functional, Erythrocyte
# Settings: timepoint 72 hour
row,SMILES,% Inhibition [%]
1,CCOC(=O)c1c(C(F)(F)F)[nH]n2c(C(F)F)nnc12,-3
2,c1nc2nc[nH]c(NC3CCCCC3)c-2n1,10
3,COc1cc([C@@H]2C=C(c3ccc(Cl)cc3)Nc3ncnn32)ccc1OCc1ccc(Cl)cc1,3
4,C#CCN(C(=O)c1ccncc1CC)c1nccs1,-10
5,COc1cc(NC(=O)c2ccccc2Cl)cc(S(=O)(=O)c2ccc(Cl)cc2)c1,-15
6,O=S(=O)(Cc1ccno1)NCCc1ccccc1OC(F)F,2
7,COc1ccc(-c2cc(C(=O)NC3CCN(C(C)C)CC3)c3ccccc3n2)cc1OC,-7
8,CC(C)[C@@H]1CCc2ccccc2N1Cc1nc(N)nc(N(C)C)n1,-4
9,Oc1ccccc1CNc1cccc2cccnc12,98
10,CC(C)N1CCC2(CC1)N=C(c1ccc3c(c1)OCO3)C[C@@H](c1cc(Cl)ccc1O)N2,41
11,O=c1[nH]c2nccnc2c(=O)n1Cc1ccc(F)cc1,-11
12,CCNC(=O)NCCOC(=O)c1cccc(C)c1Cl,1
13,COc1ccc(-c2cc(C[C@H]3CNCC[C@H]3CC(=O)Nc3ccccc3)no2)cc1,-7
14,Nc1ncn(C(=O)c2ccc(Cl)cc2)n1,-14
15,O=C(Nc1ccc2c(c1)c1cc(Br)ccc1n2Cc1ccccc1)c1ccccc1,4
16,CCC(C)(C)c1ccc(OCC(=O)Nc2cccc(C(=O)CC(=O)Nc3ccc(Oc4ccccc4)cc3)c2)c(C(C)(C)CC)c1,-4
17,Cc1c(C(C)C)c(=O)n(-c2ccc(S(=O)(=O)N3CCN(c4nc5ccccc5nc4-c4ccccc4)CC3)cc2)n1C,-20
18,CCOc1cccc(-c2ccc3nc(-c4cccc(OC)c4)c(CCC(=O)NCCN4CCCC4)n3c2)c1,61
19,CN(Cc1cccnc1)c1ccc(S(=O)(=O)C(F)F)cc1,-5
20,Cc1ccc(CN2C(=O)[C@@H]3CCCN3c3ccc(C(F)(F)F)cc32)cc1,-17
21,Clc1cccc(CNc2cc(-c3ccco3)n[nH]2)c1,-7
22,CC(C)(C)OC(=O)NC1CCN(c2ncc(C(=O)NCc3ccc(F)c(Cl)c3)c(N)n2)CC1,-17

row,SMILES,% Inhibition [%]
1,O=C(CN1C[C@@H](c2ccccc2)Oc2ccccc2C1=O)Nc1ccccc1,-16
2,CC1CC(N)CCN1C(=O)c1cccc(-c2noc(C3CC3)n2)c1 (stereo unspecified),2
3,Cn1cncc1CC(=O)Nc1ccnc(NC(=O)OC(C)(C)C)c1,96
4,CCOc1ncccc1CNC(=O)CNC(C)=O,3
5,Cc1cc(-c2ccccc2)nc(O)c1S(C)(=O)=O,-3
6,COc1ccc(-n2ncc3c(NCCNC(=O)c4ccccc4Cl)nc(C)nc32)cc1,-12
7,CC(=O)c1cccc(NC(=O)Cn2c(=O)n(CCc3ccccc3)c(=O)c3ccccc32)c1,7
8,CCCCN(CC)CCNC(=O)C1CCN(C2=NS(=O)(=O)C(c3ccc(OC)cc3)=C2C)CC1,32
9,COc1ccc(OC)c(CN2C(=O)c3cc4c(OC)ccc(OC)c4n3C[C@]2(C(=O)NC2CCCCCC2)c2ccccc2)c1,18
10,CCc1nnc(COC(=O)c2csc(NC)n2)o1,6
11,COc1cccc(-c2cc(C(=O)Nc3cc(Cl)ccc3C)c3c(C)nn(C)c3n2)c1,-15
12,C[C@H]1CCCN(C(=O)CNC(=O)Cc2ccccc2)CC1,-9
13,COc1ccc(-c2cc(C(=O)N[C@H]3CCN(c4ccc(=O)n(C)n4)C3)c(C)n2C)cc1,62
14,COc1ccc([C@@]2(C)NC(=O)N(CC(=O)N3CC(=O)Nc4ccccc43)C2=O)cc1OC,2
15,O=C(COc1ccccc1)N1CC(n2cnnc2C2CC2)C1,-11
16,CC1=NN(c2ccccc2)C(O)C1C(c1ccccc1O)C1C(C)=NN(c2ccccc2)C1O (stereo unspecified),-7
17,CC(C)C(=O)Nc1ccc(-c2cc(-c3ccc(NC(=O)C(C)C)cc3)nc(-c3ccncc3)n2)cc1,56
18,Cc1ccc(OCCCOc2ccc(CO)nc2)cc1C,3
19,O=S(=O)(c1ccco1)N1CC[C@H](Oc2ccccc2)C1,2
20,Cc1c(C)c2ccc(NC(=O)c3cc4ccccc4o3)cc2[nH]c1=O,74
21,O=C(c1sc2ccccc2c1Cl)n1nnc2ccccc21,-8
22,Cc1ccc(NC(=O)c2cn(CC3(O)CCN(Cc4ccccc4)CC3)nn2)c(C)c1,1

row,SMILES,% Inhibition [%]
1,CC1(C)Oc2ccc(NC(=O)c3ccco3)cc2NC1=O,-2
2,CN(Cc1ccc(F)c(F)c1)S(=O)(=O)C[C@H]1CCN(C(=O)OCc2ccccc2)C1,-10
3,CC(C)c1cccc(Nc2nc3ccncc3n(C(C)C)c2=O)c1,95
4,COc1cccc(N2C(=O)C[C@]3(CC3(c3ccccc3)c3ccccc3)C2=O)c1,39
5,CCOC(=O)N1CCN(c2nccn3nc(-c4ccc(OC)c(OC)c4)cc23)CC1,-6
6,CC(O)CC(C)(C)CNC1CCCc2occc21 (stereo unspecified),-12
7,N#CC1(C#N)C(c2ccc(Cl)cc2)C1(C#N)C#N,11
8,Cc1ccc(NC(=O)c2cc3nccc(-c4ccc(F)cc4)n3n2)nc1,-7
9,CCOCCc1nc(-c2ccccn2)c(CCOCC)nc1-c1ccccn1,10
10,Cc1ccc2nc(-c3cccc(NC(=O)c4ccc5c(c4)OCO5)c3)oc2c1,-12
11,Brc1cccc(-c2ccc(-c3cc(-c4ccccc4)nnc3-c3ccccc3)o2)c1,31
12,CC(=O)Nc1ccc(-c2cn3c4ccccc4ccc3[n+]2C)cc1,76
13,Cc1nn(C)cc1-c1cc(C(F)(F)F)nc(N2CCOCC2)n1,-5
14,COc1cccc(C(=O)N2CCC(c3nc(-c4ccc5c(c4)OCO5)no3)CC2)c1OC,-3
15,Cn1ccnc(N[C@@H](COc2ccccc2F)c2ccccc2)c1=O,-7
16,Cc1ccc(NC(=O)c2c(C)nc3sc(C(=O)NCc4ccccc4)c(N)c3c2-c2ccccc2Cl)c(C)c1,77
17,Cn1ncc2c(NCCO)nc(N3CCCCCC3)nc21,5
18,Cn1c(=O)c2c(-c3ccc(Cl)cc3)n(-c3cccc4cccc(N)c34)cc2n(C)c1=O,91
19,CC(C)(NCCc1c[nH]c2ccccc12)c1nnnn1Cc1cccnc1,3
20,CC(C)(C)OC(=O)Nc1cccc(N)n1,1
21,O=C(Nc1cccc(Oc2c(F)c(F)c(-c3c(F)c(F)c(Oc4cccc(NC(=O)c5ccccc5)c4)c(F)c3F)c(F)c2F)c1)c1ccccc1,5
22,CCOc1ccc([C@@H](Nc2nc(C)cc(C)n2)c2cc(C)sc2NC(=O)c2ccccc2)cc1,1
